ChEMBL document CHEMBL3988442, “University of Dundee, Small-Polar-MMV Screening Library” (2021)

The molecules below were run against AMP-activated protein kinase, AMPK (Homo sapiens) (UniProt P54646+O43741+P54619+Q9UGJ0+Q9Y478+Q13131+Q9UGI9) (assay: AMP-dependent Kinase enzyme assay. An in vitro enzyme assay that detects ADP turnover that is directly proportional to AMPK activity. This uses naive AMPK that is activated during the assay with MK-8722). Details: 30 µM.
Assay type: functional
Design: scale not given: direction of the effect not stated beside the values

| SMILES | Percent Effect |
| --- | --- |
| O=C(NCCCn1cccn1)C1COCC(=O)N1Cc1ccccc1 (stereo not given) | -3.92% |
| CN(CC(=O)Nc1ccccc1)C(=O)CN(C)c1ccc(Cl)cn1 | 2.82% |
| CCN(C(=O)CS(=O)(=O)c1cc(OC)c(OC)cc1C)C1CC1 | 19.2% |
| Cc1cccn2cc(CN3CCC(N4CCN(C)C4=O)CC3)nc12 | 0.324% |
| CN(Cc1csc2ccccc12)C(=O)NC1CCS(=O)(=O)C1 (stereo not given) | 8.42% |
| COc1ccc(C(=O)N2C[C@@H](O)[C@H](NCc3cnc(C)cn3)C2)cc1 | -12.3% |
| Cn1cc(N2CCN(c3ccc(C#N)c(Cl)c3)CC2=O)cn1 | -3.11% |
| CCN(Cc1cn(CC2CCNCC2)nn1)CC1CCCO1 (stereo not given) | 4.72% |
| CC(c1ncc(-c2ccccc2)o1)N1CCN(C(=O)C(C)(C)C)CC1 (stereo not given) | 12.7% |
| CCc1cccc(OCCCN(C)C(=O)CN2CCNC2=O)c1 | 5.57% |
| NCC(CO)Cc1cccc(OC(F)(F)F)c1 (stereo not given) | -3.22% |
| COc1cc(Br)c(S(=O)(=O)NC(=O)C(C)OC)cc1OC (stereo not given) | -6.43% |
| CC(C)Cc1noc(CN(C)C2CCCC2)n1 | 10.7% |
| Cc1ccc(OCc2occc2C(=O)N2CC[C@H](CO)[C@@H](O)C2)cc1 | 14.2% |
| O=C(CCn1ccc2ncccc2c1=O)N1CCCC1 | -3.54% |
| CC1(C)OC(=O)N(CC(=O)N2CCC(c3ccccc3F)C2)C1=O (stereo not given) | 12.7% |
| CN(Cc1cc(Br)cn1C)C(=O)c1cccnc1 | -0.766% |
| O=C(O)CCc1cc2n(n1)CCCN(C(=O)c1ccc(Cl)s1)C2 | 2.58% |
| CC(C)c1nnc2n1CCN(Cc1cc(Cl)c3c(c1)OCCO3)C2 | 11.8% |
| COc1ccc(CCN(C)C(=O)CN2C(=O)OC[C@@H]2C(C)C)cc1OC | 4.03% |
